From PubChem BioAssay
Calls of active or inactive are those of the source.

What was measured:
[1] = test system: Plasmodium falciparum Sir2 (PF13_0152, Sir2A); assay: Plasmodium falciparum Sir2A binding compounds – biochemical, small-molecule microarray, 635 nm fluorescence, primary screen (AID 1098); details: fluorescence 635 nm, higher = more signal;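 further: score merges spot fluorescence intensity with its signal-to-noise ratio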
[2] = probe aDKK1 binding to arrayed compounds – biochemical, biotinylated probe, 635/667 nm fluorescence, primary screen (AID 1099); details: small-molecule microarray, higher = more signal;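 further: score merges 667nm spot fluorescence with signal to noise across triplicate slides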
[3] = probe aCHRDL2 binding to arrayed compounds – biochemical, biotinylated probe, 635/667 nm fluorescence, primary screen (AID 1100); details: small-molecule microarray, higher = more signal
[4] = change in splice reporter luminescence, either direction, cell-based, HEK293, spliceosome inhibition project, primary screen (AID 1101); details: HEK293 splicing luciferase reporter, 24 h, higher = more signal, called active from +8 up or from −8 down;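 further: HEK293 cells carrying a splicing-competent luciferase reporter gene; test concentration not given here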
[5] = target: Fibroblast growth factor 10 (Homo sapiens) (UniProt O15520); assay: compounds binding fibroblast growth factor 10 – biochemical, small-molecule microarray, 635 nm fluorescence, primary screen (AID 1102); details: FGF10 binding, fluorescence 635 nm, higher = more signal
[6] = test system: glycogen synthase kinase-3 (GSK3A per assay name; protocol says GSK3B); assay: compounds binding glycogen synthase kinase-3 – biochemical, small-molecule microarray, 635 nm fluorescence, GSK3A, primary screen (AID 1103); details: fluorescence 635 nm, higher = more signal; further: the record names both GSK3A and GSK3B
[7] = target: Epidermal growth factor receptor (Homo sapiens) (UniProt P00533); assay: compounds binding epidermal growth factor receptor – biochemical, small-molecule microarray, 635 nm fluorescence, primary screen (AID 1104); details: EGFR binding, higher = more signal;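 further: score merges 667 nm emission intensity with spot signal to noise over triplicate slides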
[8] = target: Follistatin-related protein 3 (Homo sapiens) (UniProt O95633); assay: compounds binding follistatin-related protein 3 – biochemical, small-molecule microarray, 635 nm fluorescence, primary screen (AID 1105); details: FSTL3 binding, higher = more signal;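 further: score merges emission near 667 nm and signal to noise per printed spot across three slides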
[9] = target: Dickkopf-related protein 1 (Homo sapiens) (UniProt O94907); assay: small molecules binding DKK1 protein – biochemical, small-molecule microarray, 635 nm fluorescence scan, primary screen (AID 1106); details: higher = more signal;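 further: score merges emission near 667 nm with signal to noise over three replicate slides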
[10] = test system: Inhibin beta A chain (activin A); assay: small molecules binding activin A – biochemical, small-molecule microarray, 635 nm fluorescence scan, primary screen (AID 1107); details: INHBA, higher = more signal;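 further: mouse activin A protein probed at 4.33 µg/mL on printed slides; score merges bound-protein fluorescence near 667 nm with spot signal-to-noise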
[11] = test system: Human papillomavirus type 1a protein E7 (residues 44-93); assay: small molecules binding HPV E7 44-93 – biochemical, small-molecule microarray, residues 44-93, 635 nm fluorescence, primary screen (AID 1108); details: fluorescence 635 nm, higher = more signal;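 further: E7 fragment applied at 1 µg/mL in TBST for 1 h at 4 C; score combines spot fluorescence with its signal to noise ratio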
[12] = hepatitis C replication reporter changes, two-sided – Huh7 cells, luciferase reporter, HCV replication inhibitor project, primary screen (AID 1109); details: Huh7 HCV replicon luciferase reporter, 48 h; higher = more signal;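 further: huh7 hepatoma cells harbouring a luciferase neomycin HCV replicon reporter; luciferase luminescence as measure of HCV replicon replication; test concentration not given here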
[13] = target: Left-right determination factor 2 (Homo sapiens) (UniProt O00292); assay: small molecules binding LEFTY2 protein – biochemical, small-molecule microarray, 635 nm fluorescence scan, primary screen (AID 1110); details: higher = more signal
[14] = target: Calmodulin-1 (Homo sapiens) (UniProt P0DP23); assay: small molecules binding calmodulin-1 with EGTA – biochemical, small-molecule microarray, Cy5-labelled CALM1, profiling panel (AID 1111); details: Cy5-CALM1 binding fluorescence, higher = more signal;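 further: labelled calmodulin applied in Tris saline Tween buffer holding calcium plus EGTA and DTT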
[15] = target: Calmodulin-1 (Homo sapiens) (UniProt P0DP23); assay: small molecules binding Ca-loaded calmodulin-1 – biochemical, small-molecule microarray, Cy5-labelled CALM1, plus calcium, artefact control for SMM control-protein annotation, profiling panel (AID 1112); details: Cy5-CALM1 binding fluorescence, higher = more signal;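 further: score merges spot fluorescence with signal to noise from triplicate slides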
[16] = probe aWnt5a binding to arrayed compounds – biochemical, biotinylated probe, 635/667 nm fluorescence, primary screen (AID 1113); details: small-molecule microarray, higher = more signal;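 further: score merges 667 nm fluorescence intensity with signal-to-noise per printed feature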
[17] = probe aShh binding to arrayed compounds – biochemical, biotinylated probe, 635/667 nm fluorescence, primary screen (AID 1114); details: small-molecule microarray, higher = more signal;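 further: probe is biotin-labelled aShh protein from a stem cell growth factor screen; measures binding of labelled protein to compounds printed on the slide; score merges feature fluorescence at 667 nm with signal-to-noise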
[18] = probe aNog binding to arrayed compounds – biochemical, biotinylated probe, 635/667 nm fluorescence, primary screen (AID 1115); details: small-molecule microarray, higher = more signal;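 further: probe is biotinylated aNog protein used at 0.15 µg/mL for 1 h at 4 C; z-score combines 667 nm fluorescence of each spot with its signal to noise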
[19] = target: Torsin-1A-interacting protein 1 (Homo sapiens) (UniProt Q5JTV8); assay: compound microarray binding of lysate hLAP1 – cell lysate, small-molecule microarray, COS7 lysate, 635/667 nm fluorescence, primary screen (AID 1116); details: 635 nm fluorescence, higher = more signal
[20] = target: Alpha-bungarotoxin (Bungarus multicinctus) (UniProt P60615); assay: compounds binding labelled alpha-BTX control protein – biochemical, small-molecule microarray, Alexa647 label, 635/667 nm fluorescence, artefact control for SMM control protein annotation, profiling panel (AID 1117); details: alpha-BTX-A647 binding fluorescence, higher = more signal
Sequence of Alpha-bungarotoxin (Bungarus multicinctus) (P60615 whole entry, looked up): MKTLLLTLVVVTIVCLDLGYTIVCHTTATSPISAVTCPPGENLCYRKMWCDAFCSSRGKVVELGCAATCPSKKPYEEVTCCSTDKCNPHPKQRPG

Sequence of Follistatin-related protein 3 (Homo sapiens) (O95633 whole entry, looked up): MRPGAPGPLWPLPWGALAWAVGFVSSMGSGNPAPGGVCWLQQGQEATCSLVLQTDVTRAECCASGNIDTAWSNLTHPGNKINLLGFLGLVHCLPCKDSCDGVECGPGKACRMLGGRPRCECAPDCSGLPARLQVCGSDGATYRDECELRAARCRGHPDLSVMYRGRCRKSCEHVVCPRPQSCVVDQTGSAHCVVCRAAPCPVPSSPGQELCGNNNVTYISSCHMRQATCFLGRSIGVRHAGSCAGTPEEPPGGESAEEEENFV
Sequence of Epidermal growth factor receptor (Homo sapiens) (P00533 whole entry, looked up): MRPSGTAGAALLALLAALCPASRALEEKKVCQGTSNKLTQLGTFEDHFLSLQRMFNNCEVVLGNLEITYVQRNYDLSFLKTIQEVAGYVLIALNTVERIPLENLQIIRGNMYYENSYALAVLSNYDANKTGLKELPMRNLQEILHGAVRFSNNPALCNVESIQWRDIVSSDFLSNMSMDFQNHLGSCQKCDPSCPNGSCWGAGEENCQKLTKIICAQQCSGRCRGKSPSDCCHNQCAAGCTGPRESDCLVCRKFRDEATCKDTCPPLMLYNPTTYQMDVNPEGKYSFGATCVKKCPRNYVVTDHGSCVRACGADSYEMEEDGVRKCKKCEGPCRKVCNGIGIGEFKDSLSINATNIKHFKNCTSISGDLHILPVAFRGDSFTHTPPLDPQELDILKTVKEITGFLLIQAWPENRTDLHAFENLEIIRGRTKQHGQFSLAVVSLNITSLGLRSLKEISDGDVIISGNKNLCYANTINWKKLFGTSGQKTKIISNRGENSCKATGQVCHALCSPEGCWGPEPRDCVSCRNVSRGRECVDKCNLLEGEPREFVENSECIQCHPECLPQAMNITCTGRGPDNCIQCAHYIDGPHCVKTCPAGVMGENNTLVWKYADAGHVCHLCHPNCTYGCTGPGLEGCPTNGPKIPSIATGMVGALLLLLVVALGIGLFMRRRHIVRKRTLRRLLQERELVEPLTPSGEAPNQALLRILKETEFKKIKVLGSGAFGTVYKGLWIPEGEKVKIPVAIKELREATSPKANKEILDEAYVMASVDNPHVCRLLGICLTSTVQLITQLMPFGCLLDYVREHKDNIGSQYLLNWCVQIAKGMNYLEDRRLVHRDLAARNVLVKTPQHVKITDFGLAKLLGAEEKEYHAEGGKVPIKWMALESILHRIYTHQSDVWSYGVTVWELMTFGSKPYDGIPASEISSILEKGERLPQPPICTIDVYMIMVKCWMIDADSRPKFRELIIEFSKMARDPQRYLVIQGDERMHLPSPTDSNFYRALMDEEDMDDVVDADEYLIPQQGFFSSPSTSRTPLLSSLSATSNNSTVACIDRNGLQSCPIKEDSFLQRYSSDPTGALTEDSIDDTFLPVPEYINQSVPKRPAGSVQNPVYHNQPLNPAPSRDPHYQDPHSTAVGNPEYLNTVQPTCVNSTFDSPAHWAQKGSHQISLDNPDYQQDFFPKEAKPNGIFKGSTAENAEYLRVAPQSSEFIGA
Sequence of Fibroblast growth factor 10 (Homo sapiens) (O15520 whole entry, looked up): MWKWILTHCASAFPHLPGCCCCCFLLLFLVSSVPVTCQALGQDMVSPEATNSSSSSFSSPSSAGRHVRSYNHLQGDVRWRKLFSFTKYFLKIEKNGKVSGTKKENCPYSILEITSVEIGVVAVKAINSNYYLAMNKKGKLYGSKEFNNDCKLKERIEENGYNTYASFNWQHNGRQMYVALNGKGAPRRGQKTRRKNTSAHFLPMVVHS
Sequence of Torsin-1A-interacting protein 1 (Homo sapiens) (Q5JTV8 whole entry, looked up): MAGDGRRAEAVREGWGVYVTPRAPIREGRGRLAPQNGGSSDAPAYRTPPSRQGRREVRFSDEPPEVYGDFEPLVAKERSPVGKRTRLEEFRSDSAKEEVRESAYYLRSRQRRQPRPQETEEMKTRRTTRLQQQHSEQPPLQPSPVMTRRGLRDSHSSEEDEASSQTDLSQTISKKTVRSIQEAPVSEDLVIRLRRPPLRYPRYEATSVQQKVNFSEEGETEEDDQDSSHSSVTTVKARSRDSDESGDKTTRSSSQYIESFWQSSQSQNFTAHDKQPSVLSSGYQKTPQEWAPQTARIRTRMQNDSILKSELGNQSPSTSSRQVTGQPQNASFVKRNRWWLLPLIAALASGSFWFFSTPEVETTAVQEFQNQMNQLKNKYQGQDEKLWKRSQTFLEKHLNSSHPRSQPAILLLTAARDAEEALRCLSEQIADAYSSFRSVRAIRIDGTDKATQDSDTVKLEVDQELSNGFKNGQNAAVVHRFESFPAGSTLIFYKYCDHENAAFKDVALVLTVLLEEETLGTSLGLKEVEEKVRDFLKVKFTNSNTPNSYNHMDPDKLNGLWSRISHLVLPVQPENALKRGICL
Sequence of Left-right determination factor 2 (Homo sapiens) (O00292 whole entry, looked up): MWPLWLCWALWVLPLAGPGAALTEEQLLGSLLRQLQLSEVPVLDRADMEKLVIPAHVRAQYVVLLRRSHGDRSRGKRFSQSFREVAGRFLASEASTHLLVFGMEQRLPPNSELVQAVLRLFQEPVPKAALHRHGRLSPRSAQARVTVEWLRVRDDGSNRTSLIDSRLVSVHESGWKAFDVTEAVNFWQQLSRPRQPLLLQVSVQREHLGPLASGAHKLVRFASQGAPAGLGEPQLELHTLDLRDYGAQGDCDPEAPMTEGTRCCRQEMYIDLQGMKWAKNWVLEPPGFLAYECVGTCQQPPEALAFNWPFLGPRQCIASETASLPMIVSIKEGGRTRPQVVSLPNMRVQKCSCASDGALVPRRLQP
Sequence of Dickkopf-related protein 1 (Homo sapiens) (O94907 whole entry, looked up): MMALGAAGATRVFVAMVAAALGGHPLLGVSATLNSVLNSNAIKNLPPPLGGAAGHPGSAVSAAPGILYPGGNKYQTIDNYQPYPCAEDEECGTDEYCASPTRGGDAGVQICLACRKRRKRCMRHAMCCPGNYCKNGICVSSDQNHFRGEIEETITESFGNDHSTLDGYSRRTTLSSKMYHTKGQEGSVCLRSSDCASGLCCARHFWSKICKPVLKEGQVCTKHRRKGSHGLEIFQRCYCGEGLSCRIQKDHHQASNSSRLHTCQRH

Structure (SMILES) | composite z-score [1] | composite z-score [2] | composite z-score [3] | z-score [4] | composite z-score [5] | composite z-score [6] | composite z-score [7] | composite z-score [8] | composite z-score [9] | composite z-score [10] | composite z-score [11] | z-score [12] | composite z-score [13] | composite z-score [14] | composite z-score [15] | composite z-score [16] | composite z-score [17] | composite z-score [18] | composite z-score [19] | composite z-score [20]
C=CC[C@]1(C(=O)O)N=C(c2ccc(OCCCO)cc2)O[C@H]1c1ccccc1N=[N+]=[N-] | 1.75 | 0.623 | 1.05 | -0.627 (inactive) | -0.103 | -0.335 | -0.18 | -0.214 | -0.651 | 1.43 | -0.914 | 1.65 | -0.753 | 1.74 | 0.768 | 0.055 | -0.0243 | -0.0069 | 1.45 | 0.0298
COc1ccc([C@H]2C[C@H]3C(Br)=C[C@]2(OC)C(=O)[C@]32CO2)cc1 | 0.488 | -0.0499 | 0.348 | 1.49 (inactive) | 1.05 | 0.083 | -0.0387 | -0.0092 | 0.239 | 0.504 | -0.681 | -2.26 | 0.219 | -0.408 | -0.668 | -0.113 | -0.0769 | -0.176 | 0.42 | -0.268
COCCOC(=O)N1C(=O)[C@@]2(c3cc(C#CCCO)ccc31)[C@H](C(=O)N1CCCCCCC1)[C@H]1C(=O)O[C@H](c3ccccc3)[C@H](c3ccccc3)N1[C@@H]2c1ccc(O)cc1 | 1.46 | 1.53 | 1.19 | -1.15 (inactive) | 0.494 | 1.28 | 0.292 | 1.3 | 0.4 | 1.27 | 1.02 | -1.18 | 0.383 | 2.14 | 0.719 | 0.0775 | 0.814 | 0.916 | 2.56 | 1.45
COc1cc(CO)cc(I)c1O[C@H]1C=C(C(=O)NCCO)C[C@@H](NCCc2c[nH]c3ccccc23)[C@@H]1O | 1 | 0.27 | 0.375 | -1.01 (inactive) | 1.06 | 0.433 | 0.666 | 1.05 | 0.4 | 1.22 | -0.552 | -2.76 | 0.688 | 0.228 | -0.56 | -0.0032 | 0.116 | 0.758 | 0.762 | 0.988
O=C(CS)NCCCCCNC(=O)[C@H]1C[C@H]2C(=O)N3CCC[C@H]3C(=O)N2[C@H]1c1ccc(O)cc1 | 0.203 | -0.18 | -0.196 | -1.45 (inactive) | -0.0763 | -1.07 | 0.392 | -0.47 | 0.844 | 0.594 | -0.295 | 0.0187 | 0.679 | 1.45 | 1.22 | -0.197 | 0.046 | -0.0207 | 2.97 | -1.3
Cc1cc(C)c(C(O)C2C=CC3C(=O)N(C)C(=O)C3N2N2CCCCC2)c(C)c1 (stereo not given) | 1.38 | 0.261 | 1.2 | 1.91 (inactive) | 1.07 | 1.31 | 0.641 | 1.35 | 0.384 | 1.36 | 1.37 | 0.186 | 0.314 | 1.75 | 0.22 | 0.0437 | 0.308 | 1.45 | 0.959 | 2.36
CC(C)[Si]1(C(C)C)O[C@@H](c2ccccc2)c2cc(C3CC3)nc(-c3ccc(Oc4ccccc4)cc3)c21 | -1.25 | -0.105 | -0.037 | -0.961 (inactive) | -0.318 | -0.343 | -0.0891 | -0.489 | -0.159 | 0.513 | -0.266 | -0.176 | -0.436 | -0.395 | 0.89 | -0.0758 | -0.214 | -0.158 | 0.0613 | -0.789
CN(C)CCCC[C@@H]1NC(=O)[C@@H]2C[C@H](C(=O)O)[C@H](c3ccc(O)cc3)N2C1=O | 0.902 | -0.005 | -0.222 | -2.22 (inactive) | 0.857 | 1.21 | 0.737 | 0.928 | 1.68 | 0.293 | 0.668 | 0.883 | 1.15 | -0.0922 | -0.0146 | 0.0078 | -0.138 | 0.69 | 0.485 | 1.2
COCCOC(=O)N1C(=O)[C@@]2(c3cc(C#CC4=CCCCC4)ccc31)[C@H](C(=O)NC[C@H](O)c1ccccc1)[C@H]1C(=O)O[C@H](c3ccccc3)[C@H](c3ccccc3)N1[C@@H]2c1ccccc1OCCO | 1.28 | 0.659 | 0.635 | -1.5 (inactive) | 0.533 | 1.05 | 0.366 | 1.08 | 0.599 | 1.13 | 0.453 | -3.01 | 0.394 | 1.43 | 0.635 | 0.0246 | 0.443 | 0.216 | 0.814 | 2.18
O=C/C=C/c1ccc(/C=C/c2ccccc2)cc1 | -0.636 | -0.287 | 0.616 | -0.653 (inactive) | -0.77 | -0.386 | 0.193 | 0.233 | -0.278 | 1.47 | -1.48 | 0.783 | 0.0281 | -0.858 | -0.584 | -0.0585 | -0.0886 | -0.489 | 0.2 | 0.129
CC1CC/C=C\[C@H]2OC34C=CCN(Cn5nnc6ccccc65)C(=O)[C@H]3N(C(C)CO)C(=O)[C@@H]4C2C(=O)O1 (stereo not given in full) | 1.26 | -0.0466 | 0.201 | 0.825 (inactive) | 0.0056 | -0.837 | -0.848 | -0.814 | -0.936 | 0.494 | -0.132 | -0.276 | -0.371 | -0.45 | -0.223 | -0.184 | -0.123 | 0.34 | 0.413 | -0.465
